From PubChem BioAssay (EPA / NIEHS)
Several values for one entry are separate records, joined by “and”; a condition that tells them apart may be missing. Equal entries are not always repeated. Results filed as inconclusive are left out. A structure can be active in one record and inactive in another. Activity calls are given as the source filed them. The calls were made as follows, unless noted: active = hit-call score of the fitted dose curve at least 0.9, where 1 is the maximum; inconclusive = response in the unintended direction; inactive = score below 0.9. *1 amine or outer side, *2 acyl side, *3 side chain or, on linkers, in order; H or OH if unused. Where a SMILES comes first, the peptide text is derived from it. Bridges are numbered along the chain shown (N, C = ends). Roman numbers before positions name the chains, in order. [ ]: non-standard residue; d: D form. Actinocin(9to1) = Cc1c2oc3c(C)ccc(C(=O)[*:1])c3nc-2c(C(=O)[*:2])c(N)c1=O; NMeV = CN[C@H](C(=O)O)C(C)C; Sar = CNCC(=O)O

Experiments:
[1] = biological target: Cellular tumor antigen p53 (Homo sapiens) (UniProt P04637); assay: TOX21_p53_BLA_p2_ratio: Tox21 HCT-116 p53 Agonism Beta-lactamase Assay, Ratio, Phase 2 (AID 2283592)
Procedure, shortened: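 Human colon HCT116 cells with an inducible p53 beta-lactamase reporter are exposed to test chemicals for 16 h at 37C. Reporter induction is read as the 460/530 nm emission ratio after CCF4-AM loading, normalized to DMSO.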

[2] = TOX21_p53_BLA_p3_viability: Viability Assessment in the Tox21 HCT-116 p53 Agonism Beta-lactamase Assay, Phase 3 (AID 2283593);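 also: cells exposed to compound for 16 h before reading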
Procedure, shortened: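 Cellular ATP was quantified by CellTiter-Glo luminescence, read after 30 min at room temperature. Beforehand, HCT116 cells (4000/well) received compound 5 h post-seeding, 217-fold diluted from DMSO, then incubated 16 h at 37C.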

[3] = TOX21_p53_BLA_p4_viability: Viability Assessment in the Tox21 HCT-116 p53 Agonism Beta-lactamase Assay, Phase 4 (AID 2283597);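 also: hits lower the luminescence signal meaning cytotoxicity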
Procedure, shortened: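 Luminescent ATP readout (CellTiter-Glo, 30 min, room temperature) in the same wells as the p53 bla ratio. HCT116 cells were treated for 16 h at 37C with DMSO-dissolved compounds.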

[4] = TOX21_p53_BLA_p5_viability: Viability Assessment in the Tox21 HCT-116 p53 Agonism Beta-lactamase Assay, Phase 5 (AID 2283600)
Procedure, shortened: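 Seeded cells (4000/well) settle 5 h before compound addition. Plates then incubate 16 h at 37C, receive FRET substrate for 2 h, and finally CellTiter-Glo, with luminescence measured after a 30 min room-temperature incubation.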

[5] = biological target: Cellular tumor antigen p53 (Homo sapiens) (UniProt P04637); assay: TOX21_p53_BLA_p3_ratio: Tox21 HCT-116 p53 Agonism Beta-lactamase Assay, Ratio, Phase 3 (AID 2283596)
Procedure, shortened: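 HCT116 p53-bla cells (4000/well) given compound in DMSO (217-fold dilution) after 5 h, incubated 16 h at 37C. CCF4-AM substrate 2 h at room temperature; 460/530 nm emission ratio, gain fitted against DMSO.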

[6] = biological target: Cellular tumor antigen p53 (Homo sapiens) (UniProt P04637); assay: TOX21_p53_BLA_p5_ratio: Tox21 HCT-116 p53 Agonism Beta-lactamase Assay, Ratio, Phase 5 (AID 2283599)
Procedure, shortened: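 Beta-lactamase reporter ratio (blue 460 nm over green 530 nm, 405 nm excitation) after 2 h CCF4-AM loading, in HCT-116 cells exposed 16 h at 37 C to compounds pinned at 217-fold dilution. Increases relative to DMSO baseline scored.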

[7] = biological target: Cellular tumor antigen p53 (Homo sapiens) (UniProt P04637); assay: TOX21_p53_BLA_p4_ratio: Tox21 HCT-116 p53 Agonism Beta-lactamase Assay, Ratio, Phase 4 (AID 2283601)
Procedure, shortened: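 Signal is the blue/green (460nm/530nm) ratio of cleaved versus uncleaved CCF4-AM substrate, read after 2 h substrate loading. Cells were HCT116 carrying the p53-responsive beta-lactamase reporter, dosed 16 h at 37C, 5% CO2; CellTiter-Glo measured in parallel.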

THRA (gene 7067) = THRA (gene 7067) (UniProt P10827); assay: TOX21_TRA_COA_Antagonist_Followup_ratio: Tox21 Thyroid Hormone Receptor alpha Antagonism through Coactivator Recruitment Follow-Up Assay, Ratio (AID 2283953)
Procedure, shortened: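 This follow-up to the GH3 luciferase screen checks specificity in a cell-free format. It measures SRC-2 coactivator peptide binding to TRα LBD by TR-FRET and scores loss of ratio signal relative to DMSO.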

THRB (gene 7068) [8] = biological target: THRB (gene 7068) (UniProt P10828); assay: TOX21_TRB_BLA_Antagonist_Followup_ratio: Tox21 Thyroid Hormone Receptor beta Antagonism Beta-lactamase (BLA) Follow-Up Assay, Ratio (AID 2283958)
Procedure, shortened: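 GAL4-DBD/human TRβ-LBD fusion in GeneBLAzer UAS-bla HEK293T cells, 3,000 cells/well in phenol red-free DMEM with 2% charcoal-stripped FBS; compounds at 11 concentrations in triplicate, 18 h at 37C. CCF4-AM substrate 2 h, 460:530 nm ratio relative to DMSO.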

[9] = TOX21_TRB_BLA_Antagonist_Followup_viability: Viability Assessment in the Tox21 Thyroid Hormone Receptor beta Antagonism Beta-lactamase (BLA) Follow-Up Assay (AID 2283961)
Procedure, shortened: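 In the same wells as the reporter read, cell health was gauged by CellTiter-Glo ATP luminescence, with signal loss indicating reduced viability. Cells had been exposed to test compounds for 18 h.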

THRB (gene 7068) [10] = biological target: THRB (gene 7068) (UniProt P10828); assay: TOX21_TRB_COA_Antagonist_Followup_ratio: Tox21 Thyroid Hormone Receptor beta Antagonism through Coactivator Recruitment Follow-Up Assay, Ratio (AID 2283967)
Procedure, shortened: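 Test compound was incubated with 5.0 nM GST-TRβ LBD in 0.10% BSA. Then 200 nM fluorescein-SRC-2 peptide and 2 nM terbium anti-GST antibody were added. TR-FRET (520:495 nm) was measured and normalized to DMSO and T3 controls.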

[11] = biological target: Retinoic acid receptor RXR-alpha (Homo sapiens) (UniProt P19793); assay: TOX21_TR_RXR_BLA_Antagonist_Followup_ratio: Tox21 Thyroid Hormone Receptor beta Retinoid X Receptor alpha (RXRa) Antagonism Beta-lactamase (BLA) Follow-Up Assay, Ratio (AID 2283972)
Procedure, shortened: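 Compounds were tested in triplicate at 11 concentrations on RXRa-bla HEK293T cells for 16 h. Substrate cleavage ratio, normalized to DMSO, gave the endpoint.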

[12] = CCTE_Deisenroth_DEVTOX-GLR_legacy_CellCount: (Legacy) Viability Assessment in CCTE's DevTox GLR-Endo Assay, Deisenroth Lab (AID 2284331; active = hit-call score of the fitted dose curve at least 0.9, where 1 is the maximum; inactive = score below 0.9); details: actives raise or lower the signal
Procedure, shortened: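 RUES2-GLR human pluripotent cells were seeded 24 h, then differentiated 48 h with two compound doses at 24 h intervals (10-point, 1 nM - 200 uM). Fixed nuclei were imaged and counted; bidirectional fitting versus 0.2% DMSO.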

[13] = test system: SRY-box transcription factor 2 (SOX2) Protein Expression, Deisenroth Lab, SOX2 (gene 6657); assay: CCTE_Deisenroth_DEVTOX-GLR_Endo_SOX2: CCTE's DevTox GLR-Endo Assay Evaluation of SRY-box transcription factor 2 (SOX2) Protein Expression, Deisenroth Lab (AID 2284412)
Procedure, shortened: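 RUES2-GLR human pluripotent cells were seeded 24 h, then differentiated 48 h with two chemical exposures 24 h apart. Cells were fixed, nuclei stained and imaged by high-content microscopy. Endpoint is %SOX2+ cells over cell count, minus 0.2% DMSO control; 10-point series 1 nM–200 uM.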

[14] = test system: SRY-box transcription factor 17 (SOX17) Protein Expression, Deisenroth Lab, SOX17 (gene 64321); assay: CCTE_Deisenroth_DEVTOX-GLR_Endo_SOX17: CCTE's DevTox GLR-Endo Assay Evaluation of SRY-box transcription factor 17 (SOX17) Protein Expression, Deisenroth Lab (AID 2284413; active = hit-call score of the fitted dose curve at least 0.9, where 1 is the maximum; inactive = score below 0.9)
Procedure, shortened: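 Seed RUES2-GLR cells 24 h; start endoderm differentiation; dose at 0 and 24 h (1 nM - 200 uM, 10 points); fix at 48 h, stain nuclei, image 5 fields/well; compute SOX17+/total cells vs 0.2% DMSO.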

[15] = test system: Brachyury (BRA) Protein Expression, TBXT (gene 6862); assay: CCTE_Deisenroth_DEVTOX-GLR_Endo_BRA: CCTE's DevTox GLR-Endo Assay Evaluation of Brachyury (BRA) Protein Expression, Deisenroth Lab (AID 2284417; active = hit-call score of the fitted dose curve at least 0.9, where 1 is the maximum; inactive = score below 0.9)
Procedure, shortened: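 Endpoint is the fraction of BRA reporter-positive cells over total nuclei, corrected by subtracting the 0.2% DMSO value. Chemicals (1 nM - 200 uM, 10 points) were dosed twice during 48 h differentiation of RUES2-GLR cells, read by imaging.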

[16] = CCTE_Deisenroth_DEVTOX-GLR_Endo_CellCount: Viability Assessment in CCTE's DevTox GLR-Endo Assay, Deisenroth Lab (AID 2284420; active = hit-call score of the fitted dose curve at least 0.9, where 1 is the maximum; inactive = score below 0.9)
Procedure, shortened: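 Measured 48 h after dosing: fluorescent nuclei counted by imaging in human RUES2-GLR cells under defined differentiation media, tested at 1 nM - 200 uM. Values are percent cell-count change relative to 0.2% DMSO.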

[17] = biological target: Thyroid hormone receptor alpha (Rattus norvegicus) + Thyroid hormone receptor beta (Rattus norvegicus) (UniProt P18113+P63059); assay: TOX21_TR_LUC_GH3_Antagonist_Followup: Tox21 GH3 Thyroid Hormone Receptor Antagonism Luciferase Follow-Up Assay (AID 2283942)
Procedure, shortened: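 Confirmatory qHTS, antagonist mode: T3 (1.0 nM final) + test cpd, 15 conc, 92 uM–5nM final, GH3 rat pituitary line, 24 h, 37C. Luc reporter, RLU vs DMSO.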

Measured: AC50

Sequence of Cellular tumor antigen p53 (Homo sapiens) (P04637 whole entry, looked up): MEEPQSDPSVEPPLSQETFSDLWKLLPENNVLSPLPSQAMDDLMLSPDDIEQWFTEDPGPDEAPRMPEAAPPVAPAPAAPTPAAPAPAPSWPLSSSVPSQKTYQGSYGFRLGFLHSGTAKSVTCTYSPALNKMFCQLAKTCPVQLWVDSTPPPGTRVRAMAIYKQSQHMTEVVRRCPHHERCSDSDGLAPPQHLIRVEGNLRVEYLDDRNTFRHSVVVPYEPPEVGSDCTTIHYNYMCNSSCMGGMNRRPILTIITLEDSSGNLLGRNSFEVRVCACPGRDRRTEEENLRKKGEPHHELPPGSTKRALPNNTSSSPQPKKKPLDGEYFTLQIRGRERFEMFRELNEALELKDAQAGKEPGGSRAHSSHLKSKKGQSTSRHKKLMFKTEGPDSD
Sequence of THRB (gene 7068) (P10828 whole entry, looked up, the tested form may be a part): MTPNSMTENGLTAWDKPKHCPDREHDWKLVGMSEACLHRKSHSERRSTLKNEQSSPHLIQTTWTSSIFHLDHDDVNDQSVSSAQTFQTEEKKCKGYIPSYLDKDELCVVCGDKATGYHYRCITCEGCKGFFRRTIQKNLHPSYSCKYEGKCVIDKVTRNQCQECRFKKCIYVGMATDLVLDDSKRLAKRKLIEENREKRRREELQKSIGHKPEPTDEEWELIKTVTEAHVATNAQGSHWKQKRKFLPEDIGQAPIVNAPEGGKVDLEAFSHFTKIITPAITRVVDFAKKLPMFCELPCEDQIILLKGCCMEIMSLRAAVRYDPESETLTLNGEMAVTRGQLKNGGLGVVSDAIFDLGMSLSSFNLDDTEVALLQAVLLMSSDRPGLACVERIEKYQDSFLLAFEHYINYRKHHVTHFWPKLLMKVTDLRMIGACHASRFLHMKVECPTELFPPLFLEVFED
Sequence of Retinoic acid receptor RXR-alpha (Homo sapiens) (P19793 whole entry, looked up): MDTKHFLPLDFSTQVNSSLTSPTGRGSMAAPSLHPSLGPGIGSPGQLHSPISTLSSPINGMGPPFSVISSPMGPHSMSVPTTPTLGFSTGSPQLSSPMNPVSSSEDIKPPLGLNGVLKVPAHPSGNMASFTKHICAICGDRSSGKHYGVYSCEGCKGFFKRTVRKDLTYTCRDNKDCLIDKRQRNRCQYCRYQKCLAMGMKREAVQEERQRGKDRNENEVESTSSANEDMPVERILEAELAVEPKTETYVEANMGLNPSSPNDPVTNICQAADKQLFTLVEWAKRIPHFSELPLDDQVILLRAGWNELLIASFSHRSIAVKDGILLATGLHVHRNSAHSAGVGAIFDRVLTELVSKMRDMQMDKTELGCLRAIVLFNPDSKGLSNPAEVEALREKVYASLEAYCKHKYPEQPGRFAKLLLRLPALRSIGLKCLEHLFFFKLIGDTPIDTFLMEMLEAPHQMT
Sequence of THRA (gene 7067) (P10827 whole entry, looked up, the tested form may be a part): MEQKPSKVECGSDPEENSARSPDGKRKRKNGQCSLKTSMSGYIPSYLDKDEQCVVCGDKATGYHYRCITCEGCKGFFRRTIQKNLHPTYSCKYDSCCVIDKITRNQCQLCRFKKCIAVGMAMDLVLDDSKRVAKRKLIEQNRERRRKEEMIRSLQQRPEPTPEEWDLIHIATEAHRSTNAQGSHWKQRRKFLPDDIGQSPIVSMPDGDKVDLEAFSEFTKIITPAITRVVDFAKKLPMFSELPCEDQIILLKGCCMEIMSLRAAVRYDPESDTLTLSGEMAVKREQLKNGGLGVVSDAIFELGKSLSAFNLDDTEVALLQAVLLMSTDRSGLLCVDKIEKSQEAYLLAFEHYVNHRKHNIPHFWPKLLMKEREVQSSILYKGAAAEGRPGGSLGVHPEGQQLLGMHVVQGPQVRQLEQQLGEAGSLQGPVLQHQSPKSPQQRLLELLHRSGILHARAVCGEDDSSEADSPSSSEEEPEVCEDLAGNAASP

N[C@@H](Cc1cnc[nH]1)C(=O)O
inactive: [1] | [2] | [3] | [4]

C[C@@H](CN1CC(=O)NC(=O)C1)N1CC(=O)NC(=O)C1
inactive: [1] | [2] | [3] | [4]

CCCOc1ccc2nc(NC(=O)OC)sc2c1
inactive: [2] | [4] | THRA (gene 7067) | THRB (gene 7068) [8] | [9] | THRB (gene 7068) [10] | [11]
active: [5] 3.42 µM | [6] 2.75 µM | [7] 1.66 µM

CN(Cc1ccccc1)Cc1ccccc1
inactive: [1] | [2] | [3] | [6] | [7]

CC[C@@H](C)[C@H](N)C(=O)O
inactive: [1] | [2] | [7]

COc1ccccc1N1CCN(CCCNc2cc(=O)n(C)c(=O)n2C)CC1
inactive: [1] | [5] | [3] | [4] | [7]

O=P(O)(O)OC(CO)CO
inactive: [1] | [2] | [3] | [4]

CCCCOC(=O)/C=C\C(=O)OCCCC
inactive: [2] | [5] | [6] | [4] | [7]

O=C(O)C1CCCN1 (stereo not given)
inactive: [2] | [5] | [6] | [7]

Cc1c2oc3c(C)ccc(C(=O)N[C@@H]4C(=O)N[C@H](C(C)C)C(=O)N5CCC[C@H]5C(=O)N(C)CC(=O)N(C)[C@@H](C(C)C)C(=O)O[C@@H]4C)c3nc-2c(C(=O)N[C@@H]2C(=O)N[C@H](C(C)C)C(=O)N3CCC[C@H]3C(=O)N(C)CC(=O)N(C)[C@@H](C(C)C)C(=O)O[C@@H]2C)c(N)c1=O (I: T[dV]P[Sar][NMeV] / II: T[dV]P[Sar][NMeV]; ester I:1-I:C, II:1-II:C; linker I:N-II:N via Actinocin(9to1))
active: [2] 40.6 µM | [5] 0.165 nM and 4.24 nM | [6] 0.0328 nM and 7.71 nM | [7] 0.262 nM and 3.61 nM | [12] 0.000297 µM | [13] 0.00162 µM | [14] 44.2 pM | [15] 0.00108 µM | [16] 14.8 pM
inactive: [3]

COc1ccc(NC(C)=O)cc1
inactive: [1] | [2] | [3] | [4]

C[C@H](Cc1ccc(O)c(O)c1)[C@@H](C)Cc1ccc(O)c(O)c1
inactive: [2] | [6] | [7]
active: [3] 25.9 µM

CCn1cc(C(=O)O)c(=O)c2cc(F)c(N3CCNCC3)cc21
inactive: [1] | [5] | [3] | [6] | [7]

O=C(NCCN1CCOCC1)c1ccc(Cl)cc1
inactive: [1] | [5] | [3] | [6] | [4] | [7]

O=C(NCCO[N+](=O)[O-])c1cccnc1
inactive: [1] | [2] | [3] | [4] | [7]

NC(=O)c1ncn([C@@H]2O[C@H](CO)[C@@H](O)[C@H]2O)n1
inactive: [3] | [6]
active: [1] 32.2 µM and 20.3 µM | [5] 17 µM | [6] 45.7 µM | [7] 15.6 µM

Cc1[nH]c(=O)c(C#N)cc1-c1ccc2nccn2c1
inactive: [1] | [2] | [3] | [6] | [7]

CCN(CC)C(=O)Nc1ccc(OCC(O)CNC(C)(C)C)c(C(C)=O)c1 (stereo not given)
inactive: [1] | [2] | [3] | [4]

CCCC1C(=O)N2C(N(C)C)=Nc3ccc(C)cc3N2C1=O (stereo not given)
inactive: [1] | [2] | [4]

COc1cc([C@@H]2c3cc4c(cc3[C@H](O)[C@H]3COC(=O)[C@H]23)OCO4)cc(OC)c1OC
active: THRB (gene 7068) [8] 0.0273 µM
inactive: [1] | [5] | [3] | [6] | [7] | [17] | THRA (gene 7067) | THRB (gene 7068) [10] | [11]

C=C[C@]1(C)C[C@@H](OC(=O)CO)[C@]2(C)[C@H](C)CC[C@]3(CCC(=O)[C@H]32)[C@@H](C)[C@@H]1O
inactive: [2] | [5] | [3] | [4] | [7]

c1ccc(SSc2ccccc2)cc1
inactive: [1] | [2] | [3] | [6] | [7]

C[C@@H]1O[C@@H](OC[C@H]2O[C@@H](Oc3c(-c4ccc(O)c(O)c4)oc4cc(O)cc(O)c4c3=O)[C@H](O)[C@@H](O)[C@@H]2O)[C@H](O)[C@H](O)[C@H]1O
inactive: [1] | [3] | [6] | [4] | [7]

NC(=O)CC[C@@H]1NC(=O)[C@H](Cc2ccccc2)NC(=O)[C@H](Cc2ccc(O)cc2)NC(=O)CCSSC[C@@H](C(=O)N2CCC[C@H]2C(=O)N[C@@H](CCCN=C(N)N)C(=O)NCC(N)=O)NC(=O)[C@H](CC(N)=O)NC1=O
inactive: [1] | [5] | [6] | [7]
